# Measured values reported in PubChem BioAssay (NCI).
# This is part of a sample that, as a whole, favours compounds with a hit. Of some 83,000 tested, about 20% had one in any assay.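 48-hour exposure, single concentration, 96-well plates; percent growth endpoint where 0 means no net growth. Active: below 10.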 The source made the active and inactive calls.
# Test system: T-47D breast
# Test: NCI-60 one-dose screen, 48 h (100 = growth as untreated, 0 = no growth, -100 = all killed)
# Conditions: 10 µM unless noted
# Description: Growth inhibition of the T-47D human tumor cell line is measured as a screen for anti-cancer activity. Cells are grown in 96 well plates and exposed to the test compound for 48 hours. Compounds are tested at a single concentration, which is 10^-5 M for most compounds. The reported endpoint is percent growth (GI% or GIPRCNT), where numbers from 0 - 100% represent growth inhibition, and numbers from -100% - 0 represent cell death. For example, a value of 40 represents 60% growth inhibition. A value of 0 means no net growth occurred over the course of the experiment. A value of -40 indicates 40% of cells at the beginning of the experiment died by the end of the experiment. A value of -100 means all cells are dead at the end of the experiment.
# NCI-60 Human Tumor Cell Lines Screen was performed using the standard one-dose NCI protocol, which is described in more detail at https://dtp.cancer.gov/discovery_development/nci-60/default.htm.
# Compounds with GIPRCNT values below 10 were considered active. Activity score was based on GIPRCNT using the following formula: […]
# Score is 0 for GIPRCNT values of 100 or above, 50 for GIPRCNT values of 0, and 100 for GIPRCNT values of -100.
row,SMILES,growth
1,CC(=O)O[C@H]1CC[C@@]2(C)[C@@H](CC[C@@H]3[C@@H]2CC[C@@]2(C)[C@H]3CC[C@]2(O)C(C)=O)C1,103% (inactive)
2,O=C(CN1CCOCC1)Nc1ccc2ncnc(Nc3ccc(Oc4cccc(C(F)(F)F)c4)c(Cl)c3)c2c1,19.5% (inactive)
3,Clc1ccc(C2CC(c3cccc(Nc4ccncc4)c3)=NN2c2ccc(Cl)cc2)cc1 (stereo not given),52.2% (inactive)
4,O=S(=O)(NCCCNc1nccc(-c2c(-c3ccc(F)c(O)c3)nc3sccn23)n1)c1ccc(F)cc1,-1.88% (active)
5,Cc1ccc2nc3c(cc2c1)CSc1nnc(-c2ccc[nH]c2=S)n1N3,90.8% (inactive)
6,CC[C@H](C)[C@@H]1NC(=O)[C@H](Cc2ccc(O)cc2)N(C)C(=O)[C@H](Cc2ccccc2)NC(=O)CN(C)C(=O)[C@@H]2CCCN2C(=O)[C@@H](Cc2ccccc2)N(C)C(=O)[C@H](CC(C)C)NC1=O,0.772% (active)
7,O=C(N/N=C/c1ccc(F)cc1)c1ccccc1Nc1cccc(C(F)(F)F)c1,88.2% (inactive)
8,COc1ccc(C2CC(n3nnnc3-c3ccccc3)=NN2)cc1 (stereo not given),46.3% (inactive)
9,CCc1c(Nc2ccc(C)cc2)nc(N)[nH]c1=O,96.4% (inactive)
10,Cn1c(COC(=O)NCCc2ccccn2)nc2c(N3CCOCC3)nc(Cl)nc21,-2.17% (active)
11,Cn1c(COC(=O)NCCn2ccnc2)nc2c(N3CCOCC3)nc(-c3ccccc3)nc21,-36.1% (active)
12,CC(=O)[C@@H]1CC[C@]2(C(=O)n3ccnc3)CC[C@]3(C)[C@H](CC[C@@H]4[C@@]5(C)Cc6c([nH]c7ccccc67)C(C)(C)[C@@H]5CC[C@]43C)[C@@H]12,78% (inactive)
13,C=C(C)[C@@H]1CC[C@]2(C=O)CC[C@]3(C)[C@H](CC[C@@H]4[C@@]5(C)CCCNC(C)(C)[C@@H]5CC[C@]43C)[C@@H]12,57.8% (inactive)
14,O=C(Nc1cccc(Cl)c1)c1cc(Cl)ccc1O,-11.9% (active)
15,BrC(Br)(Br)c1cnc2ccccc2n1,-49.3% (active)
16,CCCCCCOc1ccc(C(=N)N(CCCC)CCCC)c2ccccc12,-65.5% (active)
17,COc1c(Cl)cc(Cl)c2ccc(C=C3C(=O)N(C)C(=O)N(C)C3=O)nc12,100% (inactive)
18,CCCCCCC/C=C/[C@H]1O[C@]2(O)C(=O)C=C3C[C@@H](O[C@@H]4O[C@H](CO)[C@@H](O)C(O)[C@@H]4O)C[C@@H]3[C@H]2C=C1C (stereo not given in full),-9.2% (active)
19,O=C(O)C(/C=C/c1ccco1)=N\Nc1nc(-c2ccc(Cl)cc2)cs1,66.6% (inactive)
20,CC(=O)OCC(=O)C1(O)C(C)CC2C3C=C(C)C4=Cc5c(cnn5-c5ccccc5)CC4(C)C3C(O)CC21C (stereo not given),40.4% (inactive)

row,SMILES,growth
1,O=S(=O)(c1cccc(NC2=Nc3cccc4cccc2c34)c1)N1CCCC1,44.5% (inactive)
2,CC(=O)Nc1ccc(S(=O)(=O)NC2CCCCC2)cc1,90.9% (inactive)
3,Fc1ccc2nc3c(cc2c1)CSc1nnc(-c2ccc[nH]c2=S)n1N3,84.1% (inactive)
4,COc1cccc(/C=C2\COc3ccc(-c4ccccc4)cc3C2=O)c1,-6.21% (active)
5,COc1cc2nc(Cc3ccc(C)cc3)[nH]c(=O)c2cc1OC,107% (inactive)
6,COc1cc2nnn3c4ncccc4c(N=O)c3c2cc1OC,51.8% (inactive)
7,Clc1cc(Cl)cc(N2N=C(c3cccc(Nc4ccncc4)c3)CC2c2ccc3c(c2)OCO3)c1 (stereo not given),63.4% (inactive)
8,Cc1ccc(C2CC(c3cccc(Nc4ccncc4)c3)=NN2c2ccc(Cl)cc2)cc1 (stereo not given),-47.9% (active)
9,COc1ccc(Cn2nc3c(c2-c2cc(OC)c(OC)c(OC)c2)-c2oncc2CC3)cc1,79.3% (inactive)
10,COc1ccc2c(c1)OC13Oc4cc(OC)ccc4C=C1CCCC3=C2,44.7% (inactive)
11,COc1ccc(-c2nc(N/N=C/c3c[nH]c4ccccc34)nc(N3CCOCC3)c2C#N)cc1,94.9% (inactive)
12,c1ccc2c(-c3c4ccsc4cc4[nH]c5ccccc5c34)c[nH]c2c1,26.3% (inactive)
13,CCCCN(CCCC)CCc1c(C)cc(C)c(CCN(CCCC)CCCC)c1O,5.78% (active)
14,COc1ccc(Cn2nc(-c3ccccc3)c3c2CCc2cnoc2-3)cc1,43.4% (inactive)
15,C[C@]12C[C@H]1CC[C@]1(C)[C@@H]2CC[C@@]23C[C@H](CC[C@H]21)[C@@](O)(CO)C3,90.7% (inactive)
16,COc1ccc2nc(N=Nc3c(O)ccc4ccccc34)sc2c1,27.3% (inactive)
17,CCc1c(Nc2ccc(C)cc2)[nH]c(N)nc1=S,90.1% (inactive)
18,Cn1c(COC(=O)NCCN2CCOCC2)nc2c(N3CCOCC3)nc(-c3ccccc3)nc21,-28.9% (active)
19,COc1cc(-c2nc3occn3c2-c2ccnc(NCCNS(=O)(=O)c3ccc(Cl)cc3)n2)ccc1F,51.6% (inactive)
20,CNC(=O)Nc1ccc(-c2nc(N3CCOCC3)nc3c2cnn3C2CCOCC2)cc1,-15.6% (active)
